PAX8 reporter: inhibitors of PAX8 transcriptional activity in RMG-I cells | RMG-I TPO-luciferase reporter, SteadyGlo, 24 h | inhibition, % at 12.6 µM | 360,000 tested, 1.2% active | AID 652154;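 active = mean replicate inhibition at least 60% with every replicate also reaching 60%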;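 note: luciferase light reporting Pax8 driven TPO promoter activity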
EWS-Fli inh: EWS/Fli transcriptional activity inhibition. A673 NR0B1-luciferase reporter, viability-normalised. 350,000 tested, 0.67% active. inhibition, % at 12.6 µM;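 active = mean inhibition of at least 50% after viability correction, with every replicate also passing that limit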;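 note: firefly luciferase signal divided by Alamar Blue viability fluorescence both relative to DMSO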
miR-122 sensor: miR-122 inhibition in Huh7 cells; 340,000 tested, 0.3% active; Huh7 miR-122 Renilla luciferase sensor, 48 h; neutral wells = 0, positive control = 100; activation (reporter increase), % at 12.5 µM;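 active = mean replicate activation score at least 90 and every replicate individually at or above 90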;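 note: higher luciferase means less miR-122 activity so hits act as miR-122 inhibitors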
Statin myotox sup: suppressors of simvastatin-induced myotoxicity in C2C12 myotubes; ATP luminescence, 48 h; scaled: DMSO 0, geranylgeraniol control 100; rescue of ATP level, % at 7.49 µM; 330,000 tested, 0.78% active;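 active = mean ATP rescue above about 67%, or every replicate alone reaching that limit, limit read from the data, passing the limit was not always enough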;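 note: myotubes were challenged with 10 µM simvastatin during compound exposure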
Env fusion inh: blocks HIV Env-driven cell-cell fusion; HeLa-JRFL Env/CEM21 cell fusion, luciferase; AID 651610; inhibition, % at 12.3 µM; 360,000 tested, 1.1% active;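 active = mean replicate inhibition score of at least 50 and every replicate individually at or above 50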
GSIS activator: GLuc luminescence reporter in INS-1E cells, primary screen for activators of glucose-dependent secretion of insulin; INS-1E GLuc reporter insulin secretion, 2-3 h; activation, % at 16.6 µM; 370,000 tested, 0.61% active;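 active = lowest replicate activation of at least 40%, so every replicate reaches that level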
Each line names hits and unclear results; the compound was inactive in the other large screens; [ ] = dose if it differs, or a comment. Only some compounds are listed: those with a hit (about 3.1% of all), similar ones and a draw of the others.

COc1ccc(C(=O)c2cnc3ccccc3c2-c2ccccc2)cc1	Env fusion inh 91 (no result: PAX8 reporter, EWS-Fli inh, GSIS activator)
O=C(CSc1n[nH]c(=O)n1C1CC1)Nc1cc(Cl)ccc1Oc1ccccc1	Env fusion inh 128 (no result: PAX8 reporter, EWS-Fli inh)
CC1=NN(c2ccc(C)c(C)c2)C(=O)/C1=C\C=C\c1ccc([N+](=O)[O-])o1	PAX8 reporter 70, EWS-Fli inh 67 (no result: miR-122 sensor, Statin myotox sup)
CCCCN(Cc1nc2ccccc2c(=O)[nH]1)C(=O)c1nn(C)c(=O)c2ccccc12	GSIS activator 47 (no result: miR-122 sensor)
O=C1NC[C@H](CC2CCCCC2)N(CC2CCCCC2)C1=O	Statin myotox sup 107.3
O=C(/C=C/c1cccc([N+](=O)[O-])c1)c1ccc([N+](=O)[O-])o1	EWS-Fli inh 81, Env fusion inh 56 (no result: miR-122 sensor)
C=CCn1c(=N)c(C#N)cc2c(=O)n3ccccc3nc21	Statin myotox sup 94 (no result: PAX8 reporter, EWS-Fli inh, Env fusion inh, GSIS activator)
CCCNC(=O)C[C@H]1CC[C@@H]2[C@H](COc3ccc(NC(=O)Nc4cccc(C)c4)cc3C(=O)N2C)O1	none
COCCNC(=O)C[C@H]1CC[C@@H]2[C@@H](COc3ccc(NS(=O)(=O)c4ccc(Cl)cc4)cc3C(=O)N2C)O1	none (no result: Env fusion inh)
C[C@H](CO)N1C[C@H](C)[C@H](CN(C)Cc2ccccc2)Oc2ncc(/C=C/c3ccccc3)cc2C1=O	none (no result: PAX8 reporter)
CC(C)(C)c1nnc(NC(=O)CCS(=O)(=O)Cc2ccccc2)s1	PAX8 reporter 84
Cc1ccc(S(=O)(=O)Nc2ccc3c(c2)C(=O)N([C@@H](C)CO)C[C@H](C)[C@@H](CN(C)S(=O)(=O)c2ccc(Cl)cc2)OCCCC[C@@H](C)O3)cc1	none (no result: Statin myotox sup)
CC(C)CC#Cc1ccc2c(c1)O[C@H](CN(C)C(=O)Nc1ccccc1F)[C@@H](C)CN([C@@H](C)CO)S2(=O)=O	miR-122 sensor 107[16.7 µM] (no result: PAX8 reporter)
CN(C)CCCNCCCNC(=O)c1ccccn1	none (no result: PAX8 reporter, EWS-Fli inh, Env fusion inh, GSIS activator)
CC1(C(=O)NCC2CCOCC2)Cc2c(-c3cccc(C(F)(F)F)c3)ccnc2O1 (configuration not stated)	EWS-Fli inh 52 (no result: GSIS activator)
COC(=O)C(C)Sc1nc2c(cnn2-c2ccc(C)cc2)c(=O)[nH]1 (configuration not stated)	Statin myotox sup 106 (no result: PAX8 reporter, EWS-Fli inh, Env fusion inh)
COc1ccc(-c2csc3ncnc(N4CCN(S(=O)(=O)c5cccc(C(F)(F)F)c5)CC4)c23)cc1	none (no result: miR-122 sensor, Statin myotox sup)
CCOc1ccc2nc(N3CCCC(C(=O)N4CCN(CC)CC4)C3)sc2c1 (configuration not stated)	Statin myotox sup 116
c1ccc(-c2ccc(-c3nc(-c4ccccn4)no3)cc2)cc1	EWS-Fli inh 87.3 (no result: PAX8 reporter, Env fusion inh)
Cc1cc(OCCCN2CCC(C(O)(c3ccccc3)c3ccccc3)CC2)ccc1Br	GSIS activator 477 (no result: miR-122 sensor, Statin myotox sup)
COC(=O)c1ccc(N2CCC(c3cc(-c4ccc(OC)cc4)n[nH]3)CC2)c([N+](=O)[O-])c1	none (no result: EWS-Fli inh, GSIS activator)
Clc1ccc(CN(Cc2ccccc2)C(c2cccs2)c2nnnn2C2CCCC2)cc1 (configuration not stated)	Env fusion inh 94 (no result: PAX8 reporter, EWS-Fli inh, GSIS activator)
CCOC(=O)C1C(=O)OC(C)(C)C1C(CC)C(=O)c1ccccc1 (configuration not stated)	none (no result: miR-122 sensor, Statin myotox sup)
CC(C)OC(=O)Cn1cc(C#N)c2ccccc21	none (no result: miR-122 sensor, Statin myotox sup)
CSc1nnc2c3cc(F)ccc3n(Cc3ccccc3)c2n1	miR-122 sensor 163.6 (no result: EWS-Fli inh, GSIS activator)
O=C(O)C[C@@H]1C=C[C@H](NC(=O)Nc2ccccc2)[C@H](CO)O1	Env fusion inh 58[16.7 µM] (no result: miR-122 sensor)
COc1ccc(CCN2C(=O)c3[nH]nc(-c4ccccc4O)c3C2c2cccc(O)c2)cc1OC (configuration not stated)	Env fusion inh 75 (no result: EWS-Fli inh, Statin myotox sup)
CCOC(=O)c1ccc(NC(=O)N2CCCCC2)cc1	Statin myotox sup 137 (no result: PAX8 reporter, EWS-Fli inh, Env fusion inh, GSIS activator)
